# Laboratory results taken from PubChem BioAssay (EPA / NIEHS).
# “And” between values parts separate entries of the source, which are not always exact repeats. Equal entries are not always repeated. Records with an inconclusive call do not appear. Where a structure was tested more than once in an assay, its records may differ in their call. The source made the active and inactive calls. Rule for the calls, unless noted: active = hit-call score of the fitted dose curve at least 0.9, where 1 is the maximum; inactive = score below 0.9.
# Tests used:
# [1] = read-out: E-selectin (Homo sapiens) (UniProt P16581); test: BSK_SAg_Eselectin: BioMAP Diversity Plus: SAg Assay for Eselectin Biomarker Activity (AID 2283091); settings: primary human HUVEC with PBMC; actives raise or lower the signal
# Procedure, shortened: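 Co-culture: HUVEC + PBMC. Dose compound; 24 h. ELISA for E-selectin. Bidirectional fit vs DMSO.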
# [2] = read-out: Monokine induced gamma interferon (MIG), CXCL9 (gene 4283); test: BSK_SAg_MIG: BioMAP Diversity Plus: SAg Assay for Monokine induced gamma interferon (MIG) Biomarker Activity (AID 2283092); settings: primary human HUVEC with PBMC; actives raise or lower the signal
# Procedure, shortened: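 Values reflect bidirectional fitting of ELISA-measured MIG against DMSO vehicle, taken 24 h after dosing of a co-culture of human umbilical vein endothelial cells and peripheral blood mononuclear cells.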
# [3] = BSK_SAg_PBMCCytotoxicity: PBMC Cytotoxicity Assessment in the BioMAP Diversity Plus: SAg Assay (AID 2283093); settings: primary human HUVEC with PBMC;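 note: PBMC viability measured as Alamar Blue reduction fluorescence at 546/580 nm; fitted both ways against DMSO so a hit may be loss or gain of signal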;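 for AC50: PBMC superantigen activated with SEB plus TSST-1 one hour after compound addition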
# Procedure, shortened: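 Alamar Blue reduction (6 h, ex/em 546/580 nm) read after 90 h culture of PBMC pre-dosed 1 h then stimulated with SEB plus TSST-1, 20 ng/mL each. Gain or loss of signal fitted relative to DMSO.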
# [4] = read-out: Interleukin-8 (IL8), CXCL8 (gene 3576); test: BSK_SAg_IL8: BioMAP Diversity Plus: SAg Assay for Interleukin-8 (IL8) Biomarker Activity (AID 2283094); settings: primary human HUVEC with PBMC; actives raise or lower the signal
# Procedure, shortened: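 ELISA readout of IL-8 from a superantigen-activated endothelial/PBMC primary human co-culture, taken 24 h post-dosing and fitted in both directions against DMSO; parallel SRB total-protein staining flags overt cytotoxicity.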
# [5] = BSK_SAg_Proliferation: Cell Proliferation Assessment in the BioMAP Diversity Plus: SAg Assay (AID 2283095); settings: primary human HUVEC with PBMC;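 note: relative cell number as total protein by SRB absorbance in sub-confluent culture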
# Procedure, shortened: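 Relative cell number in the endothelial cell/PBMC co-culture was quantified at 96 h by SRB staining (0.1% SRB, 10% TCA fixation, read at 560 nm). Curves were fitted in both directions relative to DMSO baseline.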
# [6] = BSK_SAg_SRB: Viability Assessment in the BioMAP Diversity Plus: SAg Assay (AID 2283096); settings: primary human HUVEC with PBMC;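 note: cells read one day after compound addition; hits may be either gain or loss of signal compared with DMSO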
# Procedure, shortened: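 SRB absorbance at 560 nm served as the viability read-out. Cells (HUVEC plus peripheral blood mononuclear cells) were TCA-fixed and stained 24 h post-dosing; activity fitted in both directions against DMSO controls.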
# [7] = target: human CYP2A6, CYP2A6 (gene 1548) (UniProt P11509); test: NVS_ADME_hCYP2A6: NovaScreen (NVS) CYP450-related Enzyme Activity (ADME) Assay for human CYP2A6 (AID 2283099; active = hit-call score of the fitted dose curve at least 0.9, where 1 is the maximum)
# Chain of human CYP2A6, CYP2A6 (gene 1548) (P11509 whole entry, looked up): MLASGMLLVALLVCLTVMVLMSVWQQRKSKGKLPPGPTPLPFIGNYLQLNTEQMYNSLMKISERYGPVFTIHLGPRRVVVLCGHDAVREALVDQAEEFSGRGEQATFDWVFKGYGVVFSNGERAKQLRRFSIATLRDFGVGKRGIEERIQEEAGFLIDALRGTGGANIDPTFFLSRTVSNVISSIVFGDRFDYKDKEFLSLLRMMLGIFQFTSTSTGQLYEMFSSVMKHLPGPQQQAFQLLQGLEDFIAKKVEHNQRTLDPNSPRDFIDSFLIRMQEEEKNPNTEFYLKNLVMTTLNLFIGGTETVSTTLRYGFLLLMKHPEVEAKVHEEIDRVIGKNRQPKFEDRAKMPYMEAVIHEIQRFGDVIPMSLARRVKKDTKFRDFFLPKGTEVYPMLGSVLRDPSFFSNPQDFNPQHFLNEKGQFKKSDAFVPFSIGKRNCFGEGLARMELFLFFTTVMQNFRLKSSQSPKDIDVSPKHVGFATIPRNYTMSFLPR
# Procedure, shortened: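 Fluorescent substrate turnover by recombinant CYP2A6 (insect cell source), 0.5 h read. Screen: 10 uM, duplicate; threshold hits (e.g. 30% inhibition) → singleton concentration-response, top 20 uM. Positive and negative controls on every plate.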
# [8] = target: human CYP1A1, CYP1A1 (gene 1543) (UniProt P04798); test: NVS_ADME_hCYP1A1: NovaScreen (NVS) CYP450-related Enzyme Activity (ADME) Assay for human CYP1A1 (AID 2283100; active = hit-call score of the fitted dose curve at least 0.9, where 1 is the maximum)
# Chain of human CYP1A1, CYP1A1 (gene 1543) (P04798 whole entry, looked up): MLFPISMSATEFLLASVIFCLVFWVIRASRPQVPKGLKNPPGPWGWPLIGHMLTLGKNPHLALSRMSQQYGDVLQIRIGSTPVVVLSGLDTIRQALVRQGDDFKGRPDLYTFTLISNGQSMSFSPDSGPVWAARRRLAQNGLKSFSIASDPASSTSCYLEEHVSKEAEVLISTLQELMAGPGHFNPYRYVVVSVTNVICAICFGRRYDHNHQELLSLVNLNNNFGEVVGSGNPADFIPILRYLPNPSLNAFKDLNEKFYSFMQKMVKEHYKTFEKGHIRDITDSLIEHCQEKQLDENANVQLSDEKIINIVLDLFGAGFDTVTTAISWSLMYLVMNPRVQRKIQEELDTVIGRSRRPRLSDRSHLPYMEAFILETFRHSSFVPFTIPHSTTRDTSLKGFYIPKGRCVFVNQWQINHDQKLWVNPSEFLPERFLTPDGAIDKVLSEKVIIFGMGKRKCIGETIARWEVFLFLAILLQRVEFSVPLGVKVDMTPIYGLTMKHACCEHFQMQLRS
# Procedure, shortened: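 Recombinant hCYP1A1 + fluorogenic substrate, cell-free; 1 h; fluorescence read. Single-point 10 uM (duplicate) → concentration series, max 20 uM. Acetonitrile negative control.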
# [9] = target: human CYP2B6, CYP2B6 (gene 1555) (UniProt P20813); test: NVS_ADME_hCYP2B6: NovaScreen (NVS) CYP450-related Enzyme Activity (ADME) Assay for human CYP2B6 (AID 2283101; active = hit-call score of the fitted dose curve at least 0.9, where 1 is the maximum)
# Chain of human CYP2B6, CYP2B6 (gene 1555) (P20813 whole entry, looked up): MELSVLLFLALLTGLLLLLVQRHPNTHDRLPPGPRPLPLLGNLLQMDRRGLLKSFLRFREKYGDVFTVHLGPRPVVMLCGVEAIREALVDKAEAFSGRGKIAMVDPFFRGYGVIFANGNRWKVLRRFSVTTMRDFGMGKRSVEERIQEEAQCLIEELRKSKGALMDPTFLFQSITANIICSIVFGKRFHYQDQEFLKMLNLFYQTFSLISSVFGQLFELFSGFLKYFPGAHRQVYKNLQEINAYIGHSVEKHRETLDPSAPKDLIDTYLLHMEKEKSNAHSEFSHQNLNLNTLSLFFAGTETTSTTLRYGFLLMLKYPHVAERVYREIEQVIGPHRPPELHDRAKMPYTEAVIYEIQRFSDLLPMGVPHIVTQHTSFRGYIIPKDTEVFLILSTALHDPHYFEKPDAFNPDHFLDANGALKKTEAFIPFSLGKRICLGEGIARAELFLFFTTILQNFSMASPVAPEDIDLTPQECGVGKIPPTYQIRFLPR
# Procedure, shortened: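 Compounds were first screened in duplicate at 10 uM against recombinant enzyme, with the fluorescent product measured after 1 hour. Active compounds were retested over a concentration series. Loss of fluorescence versus acetonitrile control was scored as reduced enzyme activity.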
# Chain of E-selectin (Homo sapiens) (P16581 whole entry, looked up): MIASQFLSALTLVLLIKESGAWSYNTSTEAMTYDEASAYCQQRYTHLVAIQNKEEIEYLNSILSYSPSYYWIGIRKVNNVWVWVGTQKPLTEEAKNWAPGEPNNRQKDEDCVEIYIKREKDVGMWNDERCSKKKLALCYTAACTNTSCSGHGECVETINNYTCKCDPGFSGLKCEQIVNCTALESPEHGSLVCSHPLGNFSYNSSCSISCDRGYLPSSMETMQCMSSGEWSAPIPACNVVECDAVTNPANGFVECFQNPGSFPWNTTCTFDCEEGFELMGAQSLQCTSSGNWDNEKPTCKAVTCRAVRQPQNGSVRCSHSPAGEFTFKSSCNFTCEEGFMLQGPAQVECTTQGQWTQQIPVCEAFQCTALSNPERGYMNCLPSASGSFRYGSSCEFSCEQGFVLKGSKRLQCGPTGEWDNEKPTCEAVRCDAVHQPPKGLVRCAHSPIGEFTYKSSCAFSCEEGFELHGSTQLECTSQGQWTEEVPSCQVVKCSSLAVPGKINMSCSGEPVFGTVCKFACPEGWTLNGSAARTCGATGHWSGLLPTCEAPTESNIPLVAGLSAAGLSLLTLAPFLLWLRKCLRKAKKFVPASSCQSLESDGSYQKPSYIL
compound,measurement,setting,value
Oc1c(I)cc(I)cc1I,AC50,[1],14.7 µM (active)
same,AC50,[2],34.2 µM (active)
same,outcome,[3],inactive
same,AC50,[4],34.3 µM (active)
same,AC50,[5],31.9 µM (active)
same,AC50,[6],20 µM (active)
COc1cc(-c2ccc(N)c(OC)c2)ccc1N,AC50,[1],11.8 µM (active)
same,outcome,[2],inactive
same,outcome,[3],inactive
same,AC50,[4],7.64 µM (active)
same,outcome,[4],inactive
same,AC50,[5],11.8 µM (active)
same,outcome,[5],inactive
same,outcome,[6],inactive
same,outcome,[7],inactive
same,AC50,[8],3.13 µM (active) and 3.48 µM (active)
same,AC50,[9],6.76 µM (active) and 3.92 µM (active)
CN(C)N=O,outcome,[1],inactive
same,outcome,[2],inactive
same,outcome,[3],inactive
same,outcome,[4],inactive
same,outcome,[5],inactive
same,outcome,[6],inactive
O=C(Nc1ccc2[nH]ccc2c1)c1cc2cc(F)ccc2n1Cc1cccc(F)c1,AC50,[1],12.8 µM (active)
same,AC50,[2],12.7 µM (active)
same,AC50,[3],9.98 µM (active)
same,AC50,[4],6.87 µM (active)
same,AC50,[5],6.62 µM (active)
same,AC50,[6],14.6 µM (active)
CC(=O)C(Cl)C(=O)N(C)C (configuration not stated),AC50,[1],25.4 µM (active)
same,outcome,[2],inactive
same,AC50,[3],7.81 µM (active)
same,AC50,[4],14.1 µM (active)
same,AC50,[5],20 µM (active)
same,outcome,[6],inactive
CCOP(=S)(OCC)Oc1ccc(S(C)=O)cc1 (configuration not stated),outcome,[1],inactive
same,outcome,[2],inactive
same,outcome,[3],inactive
same,outcome,[4],inactive
same,outcome,[5],inactive
same,outcome,[6],inactive
COP(=S)(OC)Oc1ccc(Sc2ccc(OP(=S)(OC)OC)cc2)cc1,AC50,[1],30.4 µM (active)
same,outcome,[2],inactive
same,outcome,[3],inactive
same,AC50,[4],9.59 µM (active)
same,AC50,[5],28.8 µM (active)
same,outcome,[6],inactive
CCNc1nc(NC(C)(C)C)nc(SC)n1,outcome,[1],inactive
same,outcome,[2],inactive
same,outcome,[3],inactive
same,outcome,[4],inactive
same,outcome,[5],inactive
same,outcome,[6],inactive
CC(=O)OC(c1ccccc1)C(Cl)(Cl)Cl (configuration not stated),AC50,[1],20 µM (active)
same,outcome,[1],inactive
same,outcome,[2],inactive
same,outcome,[3],inactive
same,AC50,[4],13.4 µM (active)
same,outcome,[4],inactive
same,outcome,[5],inactive
same,outcome,[6],inactive
CCOP(=S)(OCC)Oc1nc(Cl)c(Cl)cc1Cl,AC50,[1],28 µM (active)
same,outcome,[2],inactive
same,AC50,[3],34.3 µM (active)
same,AC50,[4],20 µM (active)
same,AC50,[5],34.4 µM (active)
same,outcome,[6],inactive
Nc1ncc([N+](=O)[O-])s1,outcome,[1],inactive
same,outcome,[2],inactive
same,outcome,[3],inactive
same,outcome,[4],inactive
same,outcome,[5],inactive
same,outcome,[6],inactive
CCSC(C)CC1CC(=O)C(C(CC)=NOC/C=C/Cl)=C(O)C1 (configuration not stated),outcome,[1],inactive
same,outcome,[2],inactive
same,outcome,[3],inactive
same,outcome,[4],inactive
same,outcome,[5],inactive
same,outcome,[6],inactive
CCCCC(CC)CO[N+](=O)[O-] (configuration not stated),outcome,[1],inactive
same,outcome,[2],inactive
same,outcome,[3],inactive
same,outcome,[4],inactive
same,outcome,[5],inactive
same,outcome,[6],inactive
COC(=O)Cc1ccccc1,outcome,[1],inactive
same,outcome,[2],inactive
same,outcome,[3],inactive
same,outcome,[4],inactive
same,outcome,[5],inactive
same,outcome,[6],inactive
CCC(C)(C)c1ccc(O)c(C(C)(C)CC)c1,AC50,[1],9.83 µM (active)
same,AC50,[2],20.8 µM (active)
same,AC50,[3],9.42 µM (active)
same,AC50,[4],9.58 µM (active)
same,AC50,[5],7.43 µM (active)
same,AC50,[6],14.6 µM (active)
O=[N+]([O-])c1ccc2c3c(cccc13)CC2,outcome,[1],inactive
same,outcome,[2],inactive
same,outcome,[3],inactive
same,outcome,[4],inactive
same,outcome,[5],inactive
same,outcome,[6],inactive
CC(C)c1ccc(CO)cc1,outcome,[1],inactive
same,outcome,[2],inactive
same,outcome,[3],inactive
same,outcome,[4],inactive
same,outcome,[5],inactive
same,outcome,[6],inactive
CCOC(=O)/C=C(C)/C=C/C[C@@H](C)CCCC(C)C,AC50,[1],22.4 µM (active)
same,outcome,[2],inactive
same,AC50,[3],26.4 µM (active)
same,AC50,[4],20 µM (active)
same,AC50,[5],31.5 µM (active)
same,AC50,[6],33.1 µM (active)
C(=NC1CCCCC1)=NC1CCCCC1,AC50,[1],3.97 µM (active)
same,AC50,[2],12.6 µM (active)
same,AC50,[3],16.5 µM (active)
same,AC50,[4],3.97 µM (active)
same,AC50,[5],0.499 µM (active)
same,AC50,[6],30 µM (active)
O=c1[nH]c(=O)[nH]c(=O)[nH]1,outcome,[1],inactive
same,outcome,[2],inactive
same,outcome,[3],inactive
same,AC50,[4],32.6 µM (active)
same,outcome,[5],inactive
same,outcome,[6],inactive
CCC(=O)C(CC(C)N(C)C)(c1ccccc1)c1ccccc1 (configuration not stated),outcome,[1],inactive
same,outcome,[2],inactive
same,outcome,[3],inactive
same,outcome,[4],inactive
same,outcome,[5],inactive
same,outcome,[6],inactive
CC1(C)Cc2cccc(O)c2O1,outcome,[1],inactive
same,outcome,[2],inactive
same,outcome,[3],inactive
same,outcome,[4],inactive
same,outcome,[5],inactive
same,outcome,[6],inactive
Nc1ccc(-c2ccc(N)c(Cl)c2)cc1Cl,outcome,[1],inactive
same,outcome,[2],inactive
same,outcome,[3],inactive
same,outcome,[4],inactive
same,outcome,[5],inactive
same,AC50,[6],8.93 µM (active)
CCN1CCC2(CC1)COc1cc3c(cc12)N(C(=O)c1ccc(-c2ccc(-c4nnc(C)o4)cc2C)cc1)CC3,AC50,[1],13.3 µM (active)
same,AC50,[2],30.8 µM (active)
same,AC50,[3],12.6 µM (active)
same,AC50,[4],12.3 µM (active)
same,AC50,[5],6.95 µM (active)
same,AC50,[6],12.7 µM (active)
COP(=S)(OC)Oc1ccc(S(=O)(=O)N(C)C)cc1,outcome,[1],inactive
same,outcome,[2],inactive
same,outcome,[3],inactive
same,outcome,[4],inactive
same,outcome,[5],inactive
same,outcome,[6],inactive
CC(C)CCCCCCOC(=O)c1ccccc1C(=O)OCCCCCCC(C)C,AC50,[1],0.016 µM (active)
same,outcome,[2],inactive
same,outcome,[3],inactive
same,outcome,[4],inactive
same,outcome,[5],inactive
same,AC50,[6],0.206 µM (active)
CCCCCCCCC(=O)NCc1ccc(O)c(OC)c1,outcome,[1],inactive
same,outcome,[2],inactive
same,outcome,[3],inactive
same,outcome,[4],inactive
same,outcome,[5],inactive
same,outcome,[6],inactive
Oc1ccc(-c2ccccc2)cc1,outcome,[1],inactive
same,outcome,[2],inactive
same,outcome,[3],inactive
same,outcome,[4],inactive
same,outcome,[5],inactive
same,outcome,[6],inactive
Cc1ccccc1N,outcome,[1],inactive
same,outcome,[2],inactive
same,outcome,[3],inactive
same,outcome,[4],inactive
same,outcome,[5],inactive
same,outcome,[6],inactive
O=C(O)C(F)(F)C(F)(F)C(F)(F)C(F)(F)C(F)(F)C(F)(F)C(F)(F)C(F)(F)C(F)(F)C(F)(F)F,AC50,[1],35.3 µM (active)
same,outcome,[1],inactive
same,AC50,[2],34.9 µM (active)
same,outcome,[2],inactive
same,AC50,[3],31.5 µM (active)
same,outcome,[3],inactive
same,AC50,[4],26.8 µM (active)
same,outcome,[4],inactive
same,AC50,[5],32.8 µM (active)
same,outcome,[5],inactive
same,AC50,[6],29.4 µM (active)
same,outcome,[6],inactive
ClCC(Cl)CCl,outcome,[1],inactive
same,outcome,[2],inactive
same,outcome,[3],inactive
same,outcome,[4],inactive
same,outcome,[5],inactive
same,outcome,[6],inactive
CC(C)(OO)c1ccccc1,outcome,[1],inactive
same,outcome,[2],inactive
same,outcome,[3],inactive
same,outcome,[4],inactive
same,outcome,[5],inactive
same,outcome,[6],inactive
O=C(O)C(F)(F)C(F)(F)C(F)(F)C(F)(F)C(F)(F)C(F)(F)F,outcome,[1],inactive
same,outcome,[2],inactive
same,outcome,[3],inactive
same,outcome,[4],inactive
same,outcome,[5],inactive
same,outcome,[6],inactive
BrCCBr,outcome,[1],inactive
same,outcome,[2],inactive
same,outcome,[3],inactive
same,outcome,[4],inactive
same,outcome,[5],inactive
same,outcome,[6],inactive
